# Assay results as given in PubChem BioAssay (NCI).
# Compounds without any hit were thinned out: in the full panel of roughly 79,000, 15% have a hit. Unmarked numbers belong to inactive results. Calls of active or inactive are those of the source. No stated cut-off is given here; in the data, active means growth inhibition above about 70%; inactive means the rest.
# Tests used:
# [1] = NCI Yeast Anticancer Drug Screen. Data for the rad52 strain (AID 147);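 further: 0% = growth of vehicle-treated control cultures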; details: S. cerevisiae rad52 mutant growth inhibition, stronger effect = higher value
# Outline: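 Read-out: growth inhibition versus vehicle-treated controls. Cells were a DNA repair-deficient yeast strain treated with compounds.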
# [2] = NCI Yeast Anticancer Drug Screen. Data for the wt1 strain (AID 149);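 further: 0% = growth of vehicle-treated wt1 cultures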; details: S. cerevisiae wt1 strain (SPY 50644) growth inhibition, stronger effect = higher value
# Outline: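 wt1 yeast, compound-treated; % growth inhibition vs vehicle control.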
# [3] = NCI Yeast Anticancer Drug Screen. Data for the rad50EPP+ strain (AID 151);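 further: 0% = growth of vehicle-treated control cultures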; details: S. cerevisiae rad50 mutant strain, stronger effect = higher value
# Outline: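 Growth inhibition read against vehicle controls in rad50EPP+ yeast, a strain altered in DNA damage repair, after compound exposure.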
# [4] = NCI Yeast Anticancer Drug Screen. Data for the rad50 strain (AID 155);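 further: 0% = growth of vehicle-only cultures of the same strain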; details: S. cerevisiae rad50 strain growth inhibition, stronger effect = higher value
# Outline: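 Genetically altered yeast (DNA repair pathway); compound treatment; growth inhibition vs vehicle ctrl.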
# [5] = NCI Yeast Anticancer Drug Screen. Data for the mec2-1 strain (AID 157); details: S. cerevisiae mec2-1 strain, stronger effect = higher value
# Outline: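 Yeast mec2-1 mutant treated with compound. Readout: growth inhibition vs vehicle controls.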
# [6] = NCI Yeast Anticancer Drug Screen. Data for the sgs1 mgt1 strain (AID 161);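 further: 0% = growth of cultures given vehicle only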; details: S. cerevisiae sgs1 mgt1 strain, stronger effect = higher value
# Outline: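 Test agents were incubated with a DNA-repair-mutant yeast strain. Growth was then read and compared against vehicle-treated controls.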
# [7] = NCI Yeast Anticancer Drug Screen. Data for the CLN2oe strain (AID 163);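 further: 0% = growth of vehicle-only control cultures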; details: S. cerevisiae CLN2oe strain, stronger effect = higher value
# Outline: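 Read-out: yeast growth inhibition, expressed relative to vehicle-only controls. The strain bears an engineered cell-cycle alteration.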
# [8] = NCI Yeast Anticancer Drug Screen. Data for the cln2 rad14 strain (AID 165);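 further: 0% = growth equal to vehicle treated cultures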; details: S. cerevisiae cln2 rad14 strain, stronger effect = higher value
# Outline: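 cln2 rad14 yeast strain; compound exposure; growth inhibition read vs vehicle controls.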
# [9] = NCI Yeast Anticancer Drug Screen. Data for the bub3 strain (AID 167); details: S. cerevisiae bub3 mutant strain, stronger effect = higher value
# Outline: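 Yeast carrying a defined mutation is treated with each compound, and growth is compared with that of vehicle-exposed cells to give inhibition.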
# [10] = NCI Yeast Anticancer Drug Screen. Data for the wt2 strain (AID 169);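 further: 0% = growth of vehicle-treated yeast cultures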; details: S. cerevisiae wt2 strain growth inhibition, stronger effect = higher value
# Outline: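 Read-out: growth inhibition versus vehicle-treated control cultures after compound exposure of the yeast strain.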
# [11] = NCI Yeast Anticancer Drug Screen. Data for the mlh1 strain (AID 171);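 further: 0% = growth of vehicle-treated control cultures of the same strain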; details: S. cerevisiae mlh1 strain growth inhibition, stronger effect = higher value
# Outline: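 Read-out: growth inhibition versus vehicle controls. Strain: engineered yeast with a defined DNA repair or cell cycle defect, compound-treated.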
# [12] = NCI Yeast Anticancer Drug Screen. Data for the sgs1 strain (AID 173);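 further: 0% = growth of vehicle-only control cultures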; details: S. cerevisiae sgs1 mutant, stronger effect = higher value
# Outline: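 Read-out: yeast growth inhibition relative to vehicle controls, following compound exposure of a strain with a defined DNA repair/cell cycle alteration.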
# [13] = NCI Yeast Anticancer Drug Screen. Data for the mlh1 rad18 strain (AID 175); details: S. cerevisiae mlh1 rad18 strain growth inhibition, stronger effect = higher value
# Outline: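 Yeast w/ defined DNA-repair lesions; compound exposure; growth vs vehicle controls → % inhibition.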
# [14] = NCI Yeast Anticancer Drug Screen. Data for the rad18 strain (AID 177); details: S. cerevisiae rad18 mutant growth inhibition, stronger effect = higher value
# Outline: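 Readout: growth inhibition vs vehicle controls. Cells: genetically altered yeast strain, DNA repair defect.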
# [15] = NCI Yeast Anticancer Drug Screen. Data for the rad14 strain (AID 159);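 further: 0% = growth of vehicle-treated control cultures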; details: S. cerevisiae rad14 strain growth inhibition, stronger effect = higher value
# Outline: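 Test compounds were applied to a repair-deficient yeast strain. Its growth was then compared with that of cultures given vehicle alone, and inhibition was expressed relative to those controls.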
# [16] = at 5.0 µM (retest, dose inferred, filed as 0.5)
# [17] = at 50.0 µM (retest, dose inferred, filed as 5.0)
smiles,measurement,setting,value
CCNc1ccc2c(c1)C(=O)N(OS(C)(=O)=O)C2=O,growth inhibition,[1]; at 1.2 µM,1%
same,growth inhibition,[1]; at 3.7 µM,1%
same,growth inhibition,[1]; at 11.0 µM,5%
same,growth inhibition,[1]; at 33.0 µM,23%
same,growth inhibition,[1]; at 100.0 µM,79% (active)
same,growth inhibition,[2]; at 1.2 µM,1%
same,growth inhibition,[2]; at 3.7 µM,5%
same,growth inhibition,[2]; at 11.0 µM,4%
same,growth inhibition,[2]; at 33.0 µM,10%
same,growth inhibition,[2]; at 100.0 µM,31%
same,growth inhibition,[3]; at 1.2 µM,7%
same,growth inhibition,[3]; at 3.7 µM,6%
same,growth inhibition,[3]; at 11.0 µM,7%
same,growth inhibition,[3]; at 33.0 µM,11%
same,growth inhibition,[3]; at 100.0 µM,27%
same,growth inhibition,[4]; at 1.2 µM,2%
same,growth inhibition,[4]; at 3.7 µM,2%
same,growth inhibition,[4]; [16],4%
same,growth inhibition,[4]; at 11.0 µM,8%
same,growth inhibition,[4]; at 33.0 µM,18%
same,growth inhibition,[4]; [17],18%
same,growth inhibition,[4]; at 50.0 µM,96.8% (active)
same,growth inhibition,[4]; at 100.0 µM,88% (active)
same,growth inhibition,[5]; at 1.2 µM,6%
same,growth inhibition,[5]; at 3.7 µM,10%
same,growth inhibition,[5]; [16],4%
same,growth inhibition,[5]; at 11.0 µM,14%
same,growth inhibition,[5]; at 33.0 µM,21%
same,growth inhibition,[5]; [17],23%
same,growth inhibition,[5]; at 50.0 µM,61%
same,growth inhibition,[5]; at 100.0 µM,7%
same,growth inhibition,[6]; [16],3%
same,growth inhibition,[6]; [17],12%
same,growth inhibition,[6]; at 50.0 µM,85.6% (active)
same,growth inhibition,[7]; at 1.2 µM,5%
same,growth inhibition,[7]; at 3.7 µM,-6%
same,growth inhibition,[7]; at 11.0 µM,4%
same,growth inhibition,[7]; at 33.0 µM,15%
same,growth inhibition,[7]; at 100.0 µM,40%
same,growth inhibition,[8]; [16],8%
same,growth inhibition,[8]; [17],21%
same,growth inhibition,[8]; at 50.0 µM,69.6%
same,growth inhibition,[9]; at 1.2 µM,-2%
same,growth inhibition,[9]; at 3.7 µM,-2%
same,growth inhibition,[9]; [16],-1%
same,growth inhibition,[9]; at 11.0 µM,0%
same,growth inhibition,[9]; at 33.0 µM,8%
same,growth inhibition,[9]; [17],12%
same,growth inhibition,[9]; at 50.0 µM,24.5%
same,growth inhibition,[9]; at 100.0 µM,26%
same,growth inhibition,[10]; at 1.2 µM,0%
same,growth inhibition,[10]; at 3.7 µM,1%
same,growth inhibition,[10]; at 11.0 µM,1%
same,growth inhibition,[10]; at 33.0 µM,6%
same,growth inhibition,[10]; at 100.0 µM,41%
same,growth inhibition,[11]; at 1.2 µM,3%
same,growth inhibition,[11]; at 3.7 µM,3%
same,growth inhibition,[11]; at 11.0 µM,5%
same,growth inhibition,[11]; at 33.0 µM,12%
same,growth inhibition,[11]; at 100.0 µM,42%
same,growth inhibition,[12]; at 1.2 µM,2%
same,growth inhibition,[12]; at 3.7 µM,3%
same,growth inhibition,[12]; at 11.0 µM,6%
same,growth inhibition,[12]; at 33.0 µM,15%
same,growth inhibition,[12]; at 100.0 µM,62%
same,growth inhibition,[13]; [16],-3%
same,growth inhibition,[13]; [17],23%
same,growth inhibition,[13]; at 50.0 µM,97% (active)
same,growth inhibition,[14]; at 1.2 µM,4%
same,growth inhibition,[14]; at 3.7 µM,2%
same,growth inhibition,[14]; at 11.0 µM,3%
same,growth inhibition,[14]; at 33.0 µM,14%
same,growth inhibition,[14]; at 100.0 µM,73% (active)
O=C1NC(c2c(Cl)cccc2Cl)Nc2ccccc21 (stereo not drawn),growth inhibition,[1]; at 1.2 µM,9%
same,growth inhibition,[1]; at 3.7 µM,9%
same,growth inhibition,[1]; at 11.0 µM,12%
same,growth inhibition,[1]; at 33.0 µM,75% (active)
same,growth inhibition,[1]; at 100.0 µM,95% (active)
same,growth inhibition,[2]; at 1.2 µM,-25%
same,growth inhibition,[2]; at 3.7 µM,-26%
same,growth inhibition,[2]; at 11.0 µM,-22%
same,growth inhibition,[2]; at 33.0 µM,52%
same,growth inhibition,[2]; at 100.0 µM,91% (active)
same,growth inhibition,[3]; at 1.2 µM,-12%
same,growth inhibition,[3]; at 3.7 µM,-21%
same,growth inhibition,[3]; at 11.0 µM,-18%
same,growth inhibition,[3]; at 33.0 µM,-14%
same,growth inhibition,[3]; at 100.0 µM,6%
same,growth inhibition,[4]; at 1.2 µM,12%
same,growth inhibition,[4]; at 3.7 µM,4%
same,growth inhibition,[4]; [16],86% (active)
same,growth inhibition,[4]; at 11.0 µM,10%
same,growth inhibition,[4]; at 33.0 µM,72% (active)
same,growth inhibition,[4]; [17],100% (active)
same,growth inhibition,[4]; at 50.0 µM,83.7% (active)
same,growth inhibition,[4]; at 100.0 µM,91% (active)
same,growth inhibition,[5]; at 1.2 µM,-1%
same,growth inhibition,[5]; at 3.7 µM,-9%
same,growth inhibition,[5]; [16],92% (active)
same,growth inhibition,[5]; at 11.0 µM,-9%
same,growth inhibition,[5]; at 33.0 µM,63%
same,growth inhibition,[5]; [17],100% (active)
same,growth inhibition,[5]; at 50.0 µM,83.7% (active)
same,growth inhibition,[5]; at 100.0 µM,94% (active)
same,growth inhibition,[15]; at 1.2 µM,-44%
same,growth inhibition,[15]; at 3.7 µM,-32%
same,growth inhibition,[15]; at 11.0 µM,-28%
same,growth inhibition,[15]; at 33.0 µM,58%
same,growth inhibition,[15]; at 100.0 µM,89% (active)
same,growth inhibition,[6]; [16],-3%
same,growth inhibition,[6]; [17],87% (active)
same,growth inhibition,[7]; at 1.2 µM,14%
same,growth inhibition,[7]; at 3.7 µM,2%
same,growth inhibition,[7]; at 11.0 µM,-7%
same,growth inhibition,[7]; at 33.0 µM,54%
same,growth inhibition,[7]; at 100.0 µM,93% (active)
same,growth inhibition,[8]; [16],12%
same,growth inhibition,[8]; [17],90% (active)
same,growth inhibition,[9]; at 1.2 µM,4%
same,growth inhibition,[9]; at 3.7 µM,15%
same,growth inhibition,[9]; [16],-1%
same,growth inhibition,[9]; at 11.0 µM,16%
same,growth inhibition,[9]; at 33.0 µM,78% (active)
same,growth inhibition,[9]; [17],87% (active)
same,growth inhibition,[9]; at 100.0 µM,94% (active)
same,growth inhibition,[10]; at 1.2 µM,-28%
same,growth inhibition,[10]; at 3.7 µM,-32%
same,growth inhibition,[10]; at 11.0 µM,-26%
same,growth inhibition,[10]; at 33.0 µM,39%
same,growth inhibition,[10]; at 100.0 µM,89% (active)
same,growth inhibition,[11]; at 1.2 µM,-35%
same,growth inhibition,[11]; at 3.7 µM,-29%
same,growth inhibition,[11]; at 11.0 µM,-40%
same,growth inhibition,[11]; at 33.0 µM,35%
same,growth inhibition,[11]; at 100.0 µM,87% (active)
same,growth inhibition,[12]; at 1.2 µM,-27%
same,growth inhibition,[12]; at 3.7 µM,-33%
same,growth inhibition,[12]; at 11.0 µM,-25%
same,growth inhibition,[12]; at 33.0 µM,41%
same,growth inhibition,[12]; at 100.0 µM,88% (active)
same,growth inhibition,[13]; [16],71% (active)
same,growth inhibition,[13]; [17],100% (active)
same,growth inhibition,[13]; at 50.0 µM,84.5% (active)
same,growth inhibition,[14]; at 1.2 µM,0%
same,growth inhibition,[14]; at 3.7 µM,-2%
same,growth inhibition,[14]; at 11.0 µM,0%
same,growth inhibition,[14]; at 33.0 µM,74% (active)
same,growth inhibition,[14]; at 100.0 µM,93% (active)
